# Measured values from PMC5540273 (PLoS ONE, 2017).
# Assays:
# Conditions in all cases: concentration: 1 μM, replicates: in singlicate; n = 1
# [1] = tested on: T1, RSK4(Kin.Dom.1-N-terminal)
# T1 construct: gene RPS6KA6
# [2] = tested on: T2, RSK4(Kin.Dom.2-C-terminal)
# T2 construct: gene RPS6KA6
# S6K1 = tested on: S6K1
# SBK1 = tested on: SBK1
# SGK2 = tested on: SGK2
# SGK3 = tested on: SGK3
# SGK = tested on: SGK
# SIK2 = tested on: SIK2
# SIK = tested on: SIK
# SLK = tested on: SLK
# SNARK = tested on: T3, SNARK
# T3 construct: gene NUAK2
# SNRK = tested on: SNRK
# SRC = tested on: SRC
# SRMS = tested on: SRMS
# SRPK1 = tested on: SRPK1
# SRPK2 = tested on: SRPK2
# SRPK3 = tested on: SRPK3
# STK16 = tested on: STK16
# STK33 = tested on: STK33
# STK35 = tested on: STK35
# 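Also: KINOMEscan kinase panel screen.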
Structure (SMILES),%Inh [1] [%],%Inh [2] [%],%Inh (S6K1) [%],%Inh (SBK1) [%],%Inh (SGK2) [%],%Inh (SGK3) [%],%Inh (SGK) [%],%Inh (SIK2) [%],%Inh (SIK) [%],%Inh (SLK) [%],%Inh (SNARK) [%],%Inh (SNRK) [%],%Inh (SRC) [%],%Inh (SRMS) [%],%Inh (SRPK1) [%],%Inh (SRPK2) [%],%Inh (SRPK3) [%],%Inh (STK16) [%],%Inh (STK33) [%],%Inh (STK35) [%]
O=C(O)C(F)(F)F.O=c1[nH]ccc2nc(N[C@@H]3CCNC3)nc(Nc3cc(Cl)cc(Cl)c3)c12 [GSK2188764],96.3,32,94.3,91.5,96.4,99.5,99.9,54,1,98.9,98.8,6,0,3,84,14,77,95,98.1,46
CC(C)NCC(Cc1ccccc1)NC(=O)c1cc(Br)c(-c2ccnc3[nH]ccc23)s1.Cl.Cl (stereo not shown) [GSK1383281],5,20,56,45,0,66,59,0,4,0,89,0,0,0,43,0,0,46,96.6,0
COc1cccc2c(-c3ccncc3)c(-c3ccc(F)cc3)nn12 [GW468513],23,86,3,0,0,9,0,0,0,23,9,0,1,0,0,0,2,5,1,0
N#Cc1cnc2cc(-c3cnc(CNCCN4CCOCC4)s3)ccc2c1Nc1ccc(Oc2ccccc2)cc1 [GW664114],11,14,61,1,0,4,1,16,45,67,0,0,94.1,95.9,30,0,0,12,2,97.7
COC(=O)Nc1nc2ccc(Oc3ccc(CC(=O)Nc4cc(C(F)(F)F)ccc4F)cc3)cc2[nH]1 [GW680903],0,9,9,10,4,0,0,0,0,2,0,0,0,0,31,0,0,0,0,0
Cn1cc(-c2cnc(N)c3c(-c4ccc5c(c4)CCN5C(=O)Cc4ccccc4)csc23)cn1 [GSK2593074],0,18,16,0,6,0,21,9,42,69,12,0,81,55,3,0,0,24,0,4
NCCC(NC(=O)c1cc(Br)c(-c2ccnc3[nH]ccc23)s1)c1ccccc1.O=C(O)C(F)(F)F.O=C(O)C(F)(F)F (stereo not shown) [GSK1307810],53,4,48,66,67,64,78,0,0,16,90.2,0,0,0,81,36,83,63,90,20
O=C(Nc1n[nH]c2nc(-c3cccc(O)c3)ccc12)C1CC1 [SB-711805],52,14,0,4,14,13,28,0,0,48,0,7,0,15,45,0,32,83,0,0
